Laboratory results taken from PubChem BioAssay (Tox21).
Where “and” joins values, the source holds several entries; their conditions need not be identical. Equal values may be shown once. Inconclusive results are not listed. A call without a number means that no potency is given here. A number with no mark means an inactive call. Calls of active or inactive are those of the source. Calls come from the whole dose curve; as a rule, active = well fitted curve in the direction sought with a large enough effect in the repeat runs; inconclusive = weak or mixed curves; inactive = no such curve, though single readings can be large; an effect the other way counts as inactive or inconclusive.

Tests used:
[1] = qHTS assay to identify small molecule agonists of the RXR signaling pathway - cell viability counter screen (AID 1159529); details: RXR-alpha-bla HEK293T viability, CellTiter-Glo, 16 h; series mostly up to 76.8 µM; note: nearly all actives have a fitted effect of over 50% in size
Procedure, shortened: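 CellTiter-Glo luminescence gave viability in the wells also read for beta-lactamase. Cells (RXR-alpha-UAS-bla HEK 293T, 2% charcoal-stripped FBS medium) had 5 hr plating, then 16 hr compound exposure at 37 C; tetraoctyl ammonium bromide served as positive control.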

[2] = qHTS assay to identify small molecule antagonists of the retinoid acid receptor (RAR) signaling pathway - cell viability counter screen (AID 1159551); details: C3RL4 cells viability, ATP luminescence (CellTiter-Glo), 6 h; series mostly up to 92.4 µM; note: nearly all actives have a fitted effect of over 35% in size
Procedure, shortened: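 Seed C3RL4 cells; next day add compound, then retinol to 1 uM final; incubate 6 h at 37 C; add CellTiter-Glo; read luminescence after 30 min at RT.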

[3] = qHTS assay to identify small molecule antagonists of the retinoic acid receptor (RAR) signaling pathway (AID 1159552; note: nearly all actives have a fitted effect of over 50% in size); details: C3RL4 RARE luciferase reporter, retinol-stimulated, 6 h; series mostly up to 92.4 µM
Procedure, shortened: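 Luminescent RARE reporter read-out in C3RL4 cells: 6 hr co-treatment at 37 C of test compounds with retinol at 1 uM final. Cells plated overnight beforehand; luciferase reagent incubated 30 min at room temperature before reading.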
Potency is the fitted concentration of half-maximal effect.

Q: For `CCC[CH2][Sn]([CH2]CCC)([CH2]CCC)[O][Sn]([CH2]CCC)([CH2]CCC)[CH2]CCC`, which Potency [1] is on record?
A: The Potency was 0.479 µM (active).

Q: And the Potency [2]?
A: The Potency was 1.5 µM (active).

Q: For `C=Cc1cccc(CCl)c1`, which Potency [1] is on record?
A: Its Potency is “inactive”.

Q: With `CSC(C)(C)/C=N/O` as the compound, how does the Potency [1] read?
A: The Potency was “inactive”.

Q: And the Potency [2]?
A: The Potency was “inactive”.

Q: Which Potency [1] does the source give for `CC(=O)C(Cl)C(=O)N(C)C` (stereo unspecified) here?
A: The Potency was “inactive”.

Q: What about the Potency [2] of the same compound?
A: Its Potency is “inactive”.

Q: With `ClC1=C(Cl)[C@]2(Cl)[C@H]3[C@H]([C@@H]4C=C[C@H]3C4)[C@@]1(Cl)C2(Cl)Cl` as the compound, how does the Potency [1] read?
A: The Potency was 49 µM (active).

Q: And the Potency [2]?
A: The Potency was “inactive”.

Q: Which Potency [1] does the source give for `[C-]1=CC=CC1.[Cl][Zr+2][Cl].c1cc[cH-]c1` here?
A: Its Potency is “inactive”.

Q: What does the source list for `CC[C@H](C)[C@H]1O[C@]2(C=C[C@@H]1C)C[C@@H]1C[C@@H](C/C=C(\C)[C@@H](O[C@H]3C[C@H](OC)[C@@H](O[C@H]4C[C@H](OC)[C@@H](NC)[C@H](C)O4)[C@H](C)O3)[C@@H](C)/C=C/C=C3\CO[C@@H]4[C@H](O)C(C)=C[C@@H](C(=O)O1)[C@]34O)O2`?
A: Potency [1]: 4.36 µM (active); Potency [2]: 13.7 µM (active)

Q: With `COc1cnc(OC)n2nc(NS(=O)(=O)c3c(OCC(F)F)cccc3C(F)(F)F)nc12` as the compound, how does the Potency [1] read?
A: Its Potency is “inactive”.

Q: And the Potency [2]?
A: Its Potency is “inactive”.

Q: Which Potency [1] does the source give for `CCCCc1ccccc1` here?
A: Its Potency is “inactive”.

Q: What about the Potency [2] of the same compound?
A: Its Potency is “inactive”.

Q: Which results are given for `C=CCBr`?
A: Potency [1]: inactive; Potency [2]: inactive

Q: With `[Cl-].[Cl-].[Sn+2]` as the compound, how does the Potency [1] read?
A: The Potency was “inactive”.

Q: And the Potency [2]?
A: Its Potency is “inactive”.

Q: Which activity change, negative = cytotoxicity [1] does the source give for `CC(=O)[O-].CC(=O)[O-].CC(=O)[O-].[Sb+3]` here?
A: Its activity change, negative = cytotoxicity is 2.3% [at 2.72 µM].

Q: What about the activity change, negative = cytotoxicity [2] of the same compound?
A: Its activity change, negative = cytotoxicity is 3.99% [at 3.27 µM].

Q: For `CCN(CC)C(=S)S`, which Potency [1] is on record?
A: Its Potency is 19.4 µM (active).

Q: For `CCCCn1cc[n+](C)c1` (tested in a mixture with another compound), which Potency [1] is on record?
A: The Potency was “inactive”.

Q: And the Potency [2]?
A: Its Potency is “inactive”.

Q: With `CC(=O)[O][Sn]([c]1ccccc1)([c]1ccccc1)[c]1ccccc1` as the compound, how does the Potency [1] read?
A: Its Potency is 0.138 µM (active).

Q: What about the Potency [2] of the same compound?
A: The Potency was 7.7 µM (active).

Q: For `CC(=O)O.CC(=O)O.CC(=O)O.CC(=O)O.CC(=O)O.CC(=O)O.CC(=O)O.O.O.[Cr].[Cr].[Cr]`, which Potency [1] is on record?
A: The Potency was “inactive”.

Q: And the Potency [2]?
A: The Potency was “inactive”.

Q: Which results are given for `CNC(C)(C)Cc1ccccc1`?
A: Potency [1]: inactive; Potency [2]: inactive

Q: Which Potency [1] does the source give for `CSC1=N[C@@](C)(c2ccccc2)C(=O)N1Nc1ccccc1` here?
A: The Potency was “inactive”.

Q: What about the Potency [2] of the same compound?
A: Its Potency is “inactive”.

Q: For `Cc1ccc(C)c2ccccc12`, which Potency [1] is on record?
A: The Potency was “inactive”.

Q: What about the Potency [2] of the same compound?
A: The Potency was “inactive”.

Q: What does the source list for `CC(C)=CC1C(C(=O)OC(C#N)c2cccc(Oc3ccccc3)c2)C1(C)C` (stereo unspecified)?
A: Potency [1]: inactive; Potency [2]: inactive

Q: For `Clc1ccc(C2(Cn3cncn3)OCCO2)c(Cl)c1`, which Potency [1] is on record?
A: Its Potency is “inactive”.

Q: What about the Potency [2] of the same compound?
A: Its Potency is “inactive”.

Q: Which Potency [1] does the source give for `Nc1cc(Cl)ccc1Cl` here?
A: Its Potency is “inactive”.

Q: With `COP(=S)(NC(C)C)Oc1ccc(C)cc1[N+](=O)[O-]` (stereo unspecified) as the compound, how does the Potency [1] read?
A: The Potency was “inactive”.

Q: What about the Potency [2] of the same compound?
A: The Potency was “inactive”.

Q: Which Potency [1] does the source give for `O=S1(=O)OCC2C(CO1)C1(Cl)C(Cl)=C(Cl)C2(Cl)C1(Cl)Cl` (stereo unspecified) here?
A: The Potency was 43.6 µM (active).

Q: Which results are given for `[O-][Cl+3]([O-])([O-])O`?
A: Potency [1]: inactive; Potency [2]: inactive

Q: For `O.O.O.O.O.O.O=S(=O)([O-])[O-].[Ni+2]`, which Potency [1] is on record?
A: Its Potency is “inactive”.

Q: Which Potency [1] does the source give for `N#Cc1c[nH]cc1-c1cccc2c1OC(F)(F)O2` here?
A: Its Potency is “inactive”.

Q: And the Potency [2]?
A: Its Potency is “inactive”.

Q: What does the source list for `CCCCn1cc[n+](C)c1.[Cl][Fe-]([Cl])([Cl])[Cl]`?
A: Potency [1]: inactive; Potency [2]: inactive

Q: For `CCOP(=O)(OCC)Oc1cc(C)nc(C(C)C)n1`, which Potency [1] is on record?
A: The Potency was “inactive”.

Q: And the Potency [2]?
A: Its Potency is “inactive”.

Q: With `Cc1nn(-c2cc(NS(C)(=O)=O)c(Cl)cc2Cl)c(=O)n1C(F)F` as the compound, how does the Potency [1] read?
A: The Potency was “inactive”.

Q: And the Potency [2]?
A: Its Potency is “inactive”.

Q: With `COc1ccc2c(c1OC)C(=O)O[C@@H]2[C@H]1c2cc3c(cc2CCN1C)OCO3` as the compound, how does the Potency [1] read?
A: The Potency was “inactive”.

Q: And the Potency [2]?
A: The Potency was “inactive”.

Q: With `CC(=O)[O-].CC(=O)[O-].O.O.[Zn+2]` as the compound, how does the Potency [1] read?
A: Its Potency is “inactive”.

Q: And the Potency [2]?
A: Its Potency is “inactive”.

Q: With `CC(C)C(Br)C(=O)NC(N)=O` (stereo unspecified) as the compound, how does the Potency [1] read?
A: Its Potency is “inactive”.

Q: Which results are given for `CN1CCc2cc3c(cc2C1O)OCO3` (stereo unspecified)?
A: Potency [1]: inactive; Potency [2]: inactive

Q: With `CNC(=O)O/N=C(\C)C(C)S(C)(=O)=O` (stereo unspecified) as the compound, how does the Potency [1] read?
A: The Potency was “inactive”.

Q: What about the Potency [2] of the same compound?
A: The Potency was “inactive”.

Q: What does the source list for `COP(=S)(OC)Oc1ccc([N+](=O)[O-])c(C)c1`?
A: Potency [1]: inactive; Potency [2]: inactive

Q: Which Potency [1] does the source give for `CCN(CC)CCN1C(=O)CN=C(c2ccccc2F)c2cc(Cl)ccc21` here?
A: Its Potency is “inactive”.

Q: And the Potency [2]?
A: The Potency was “inactive”.

Q: Which Potency [1] does the source give for `CCn1cc[n+](C)c1` (tested in a mixture with another compound) here?
A: Its Potency is “inactive”.

Q: And the Potency [2]?
A: Its Potency is “inactive”.

Q: For `O.O.O.O.O.O.O.O=S(=O)([O-])[O-].[Co+2]`, which Potency [1] is on record?
A: Its Potency is “inactive”.

Q: What about the Potency [2] of the same compound?
A: Its Potency is “inactive”.

Q: With `O=[N+]([O-])c1ccc(Cl)c(Cl)c1Cl` as the compound, how does the Potency [1] read?
A: Its Potency is “inactive”.

Q: And the Potency [2]?
A: Its Potency is “inactive”.

Q: And the Potency [3]?
A: Its Potency is “inactive”.

Q: For `CCN(CC)Cc1nccn1-c1ccc([N+](=O)[O-])cc1C(=O)c1ccccc1Cl`, which Potency [1] is on record?
A: The Potency was “inactive”.

Q: What about the Potency [2] of the same compound?
A: Its Potency is “inactive”.

Q: What does the source list for `O=S1OCC2C(CO1)C1(Cl)C(Cl)=C(Cl)C2(Cl)C1(Cl)Cl` (stereo unspecified)?
A: Potency [1]: 48.9 µM (active); Potency [2]: 54.5 µM (active); Potency [3]: 48.6 µM (active) and 54.4 µM (active)

Q: With `CC(=O)[O-].CC(=O)[O-].O.O.O.[Pb+2]` as the compound, how does the Potency [1] read?
A: The Potency was “inactive”.

Q: And the Potency [2]?
A: Its Potency is “inactive”.
